A selection: hits, their analogues and other compounds. The true share with any hit is near 1.6%.
V-ATPase pH: alters yeast V-ATPase proton transport; S. cerevisiae, pHLuorin cytosolic pH fluorescence; response, % at 10 µM; 350,000 compounds, 0.37% hits; AID 504577; in the data active means response mostly above about 7.3%, no sharp cut-off; inactive means mostly below about 5.4%; further: actives read high
NSD2 inh: blocks human histone methyltransferase NSD2; NSD2 peptide methylation, AlphaScreen, 120 min; inhibition, % at 12.5 µM; 310,000 compounds, 0.54% hits; in the data active means inhibition above about 50%
Efflux pump mplx: blocks antifungal efflux pumps in multiplex yeast assay; 330,000 compounds, 0.44% hits; S. cerevisiae Candida pump triplex, Nile Red efflux; AID 485275; inhibition, % at 10 µM;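 active means plate passing quality check with inhibition over a set limit, or well fluorescence over plate mean plus 4 SD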;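 further: Nile Red retained in pooled yeast measured as flow cytometry median fluorescence; higher means more Nile Red kept so more efflux inhibition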
NPR2 activator: GC-B (human) receptor activation; P20594; AID 1920062; 370,000 compounds, 0.11% hits; HEK293-GC-B cells, CNP EC30, cGMP TR-FRET; 0% at EC30 CNP, 100% saturating CNP; activation, % at 10 µM;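 active means activation at 10 µM reaching about 35% in either raw or pattern-adjusted values, limit read from the data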
GC-A act: GC-A (human) enzyme activation; HEK293 GC-A cells, cGMP TR-FRET, EC30 ANP; 0% at EC30 ANP, 100% saturating ANP; activation, % at 10 µM; 370,000 compounds, 0.14% hits; AID 1671463; in the data active means activation above about 40%
Rce1 inhib: yeast Ras-converting enzyme inhibition; 290,000 compounds, 0.27% hits; calls only; AID 2563; yeast membranes, quenched prenylated peptide cleavage fluorescence;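 active means fall in fluorescence gain of 50% or more versus controls, with final raw signal at or below 3038400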
Hits are given with their value; - = inactive; . = no result shown; + = active, no number; ! = not confirmed by another sample.

SMILES	V-ATPase pH	NSD2 inh	Efflux pump mplx	NPR2 activator	GC-A act	Rce1 inhib
CCN(CC)CCCOc1nc(C)nc2c1oc1ccccc12	-	65	.	-	-	.
Cc1c(N=C2N=C(NC(=O)c3cccs3)c3ccccc32)c(=O)n(-c2ccccc2)n1C	-	-	-	-	80	.
CCOP(=O)(c1ccccc1)c1nc(-c2ccccc2Cl)oc1N1CCCCC1 (stereo not given)	-	-	-	-	-	+
Cc1sc(NC(=O)c2cccs2)nc1-c1ccccc1	-	-	-	-	-	-
Cc1ccc2c(CN3CCN(Cc4ccc5c(c4)OCO5)CC3)cc(=O)oc2c1C	-	-	-	-	-	+!
Cc1ccc(C(=O)NC2CCN(CCCC(=O)c3ccc(F)cc3)CC2)cc1	-	-	-	-	-	-
NC(=O)c1cccc(-c2coc3c(C(=O)NC4CCCCC4)cccc23)c1	.	-	.	35	-	.
O=[N+]([O-])c1ccc(S(=O)(=O)N(CC(O)CN2CCCCC2)c2ccccc2)cc1 (stereo not given)	-	-	-	-	-	-
COC(CNC(=O)[C@H](Cc1ccccc1)NC(C)(C)C(=O)NC1CCCCC1)OC	.	.	.	-	-	.
O=C(O)CCC(=O)c1ccc(-c2ccccc2)cc1	-	.	-	-	-	+
COc1ccccc1C(=O)NC1CCCCN(Cc2cccc(F)c2)C1=O (stereo not given)	.	.	.	-	-	.
CC1=NN(c2ccc([N+](=O)[O-])cc2)C(=O)/C1=C\N(C)C	-	-	-	-	-	-
CCC(C)NC(=O)c1cc2c(=O)n3cccc(C)c3nc2s1 (stereo not given)	-	-	-	-	-	+
c1ccc(Cn2nnc3c(Nc4ccc5c(c4)OCO5)nc(C4CC4)nc32)cc1	-	-	-	41	-	-
CC(=C\c1ccccc1)/C=C1/SC(=S)N(CCC(=O)Nc2ccccn2)C1=O	.	-	0.7	.	.	-
CCCc1ccc(Oc2cn[nH]c2-c2ccc(O)c(C)c2O)cc1	-	.	-	-	47	-
COc1ccc(C(C(=O)NC2CCCCC2)N(C(=O)c2snc(C(N)=O)c2N)c2ccc(OC)cc2OC)cc1 (stereo not given)	-	-	-	-	-	+
O=C(OC[C@@H]1CCCN2CCCC[C@H]12)c1cc2ccccc2oc1=O	-	.	-	-	-	+
COc1ccc(-c2c(-c3ccsc3)oc3ccc(N4CCOCC4)cc23)cn1	-	.	.	-	-	+
Cc1ccc(NC2=C(NCCO)C(=O)c3ccccc3C2=O)cc1	-	65	-	-	-	-
CCCCOCCCNC(=O)C[C@H]1C[C@@]2(C(=O)OC)C(=C[C@H](C3CCCC3)O[C@@H]2C)N(Cc2cccc3ccccc23)C1=O	.	.	.	-	-	.
Cc1cc(OCc2nnc(SCC(=O)OC3CCCCC3)o2)ccc1Cl	-	-	-	-	66	-
CC(C)CC(=O)NC(=S)Nc1ccc(S(=O)(=O)Nc2nccs2)cc1	-	-	-	-	-	+
CC(C)C[C@H](NC(=O)c1nc[nH]c1C(=O)N1CCNCC1)C(=O)OCc1ccccc1	-	.	-	-	-	+
O=C1C(SCCO)=C(SCCO)C(=O)c2ccccc21	-	.	-	-	51	.
SMILES	V-ATPase pH	NSD2 inh	Efflux pump mplx	NPR2 activator	GC-A act	Rce1 inhib
CCC1(C)CC2(CCCN(CCC(=O)c3ccccc3)C2)CCO1 (stereo not given)	-	-	-	-	43	-
CSc1cnc2c(=O)n(C)c(=O)[nH]c2n1	-	-	-	-	-	-
c1ccc2cc(Cn3ccc4ccc(-c5ccc6cc[nH]c6c5)cc43)ccc2c1	.	.	.	-	-	.
O=C(NCC12CC3CC(CC(C3)C1)C2)c1nn2cccnc2c1Cl	29	-	-	-	-	-
COc1ccc(CN2C(=O)CSCCC2(C)c2nnnn2-c2c(C)cccc2C)cc1 (stereo not given)	.	.	.	-	-	.
COc1ccc(CCNC(=O)C2CCN(S(=O)(=O)N3CCCCC3)CC2)cc1OC	-	-	-	-	-	-
CC(=O)Nc1cc(-c2ccccc2Cl)cn2c(-c3ccc(S(C)(=O)=O)cc3)cnc12	.	-	.	43	-	.
CCCCOC(=O)CSc1nnc(-c2ccc(Cl)cc2Cl)o1	-	-	-	-	67	-
Cc1nc(C(=O)NC2CCCCC2)sc1C1(C)CC(c2cccc([N+](=O)[O-])c2)=NO1 (stereo not given)	-	.	-	-	-	-
COC(=O)C1CN(C2CC2)CCS(=O)(=O)N1Cc1cn(Cc2ccc(C)cc2)nn1 (stereo not given)	.	.	.	-	-	.
O=C(c1sc2ccccc2c1Cl)N1CCN(c2ccc(F)cc2)CC1	-	-	-	-	-	-
CCOC(=O)c1cc(-c2csc(COc3ccccc3)n2)on1	-	-	-	-	67	-
Cc1ccc(OCc2nnc(SCC(=O)Nc3ccc(S(N)(=O)=O)cc3)n2-c2ccc(Cl)cc2)cc1	.	-	.	-	-	.
CC1=C(C)C(=O)N(c2ccccn2)C1=O	-	-	-	-	-	-
O=C(Nc1ccc(F)cc1)OCc1cn(Cc2cccc(Cl)c2)nn1	.	.	.	-	-	.
CCCCCCCCCCOC(=O)Cn1c(COc2ccccc2)[n+](C)c2ccccc21	-	-	-	-	-	-
O=C(CSc1nnc(COc2ccc(Cl)cc2)o1)OC1CCCCC1	-	-	-	-	76	-
CCOC(=O)[C@]12CCCC=C1N(Cc1ccc(OC)cc1)C(=O)[C@@H]2CC(=O)N1CCCC1	.	.	.	-	-	.
COc1ccc(CN2C3=NC(c4ccccc4)CC(=O)N3/C(=C\c3ccccc3)C2c2ccccc2)c(OC)c1 (stereo not given)	.	.	.	-	-	.
O=C1c2cccnc2-c2ncccc21	-	-	-	-	-	-
Cc1c(N=C2N=C(NC(=O)NC(C)(C)C)c3ccccc32)c(=O)n(-c2ccccc2)n1C	-	-	-	-	84	-
O=C1NN(c2ccccc2)C(=O)/C1=C\c1cccc(OC(=O)c2cccs2)c1	-	-	-	-	41	-
N#CCc1ccc(OC[C@@H](O)CN2CCC(C(O)(c3ccccc3)c3ccccc3)CC2)cc1	.	.	.	-	-	.
COc1ccccc1NC(=O)/C(=C\c1cccnc1)NC(=O)c1ccc(C)cc1	-	-	-	-	-	+
CCCS(=O)(=O)c1c(S(=O)(=O)CCC)c2ccc(C(N)=O)cn2c1C(=O)c1ccc(OC)cc1	-	-	-	56	-	-
SMILES	V-ATPase pH	NSD2 inh	Efflux pump mplx	NPR2 activator	GC-A act	Rce1 inhib
O=C(O)COc1ccc(/C=N/n2c(COc3ccccc3)nc3ccccc3c2=O)cc1	-	-	-	-	-	-
CNC(=O)NC(=O)CSc1nc(-c2cccs2)c(C#N)c(=O)[nH]1	-	-	.	-	45	-
O=C(O)C1Sc2[nH]c(=O)sc2C2c3ccc(O)cc3OC(=O)C12 (stereo not given)	-	-	-	-	-	+
O=C(NCCNC(=O)c1cc(F)cc(F)c1)c1cc(F)cc(F)c1	-	-	-	-	-	-
Cc1ccc(CNCC(O)(c2ccccc2)c2ccc(Cl)cc2)cc1 (stereo not given)	-	-	.	-	-	-
CCCCOCCCNC(=O)C[C@H]1C[C@@]2(C(=O)OC)C(=C[C@H](C(C)(C)C)O[C@@H]2C)N(Cc2ccco2)C1=O	.	.	.	-	-	.

From PubChem BioAssay
